Assay outcomes: PubChem BioAssay, several laboratories
Most compounds without a hit are left out; they make up all but 32% or so of the library.
CYP2C9 activ – CYP2C9 (human) activation; recombinant CYP2C9, luciferin-H conversion, luminescence; hits give high values; factor 1 = untreated enzyme, 0 = blocked; activation factor at 5 µM; P11712; 96,000 compounds, 1.4% hits; AID 1024;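 active = activation factor of 2 or more for CYP2C9 at a 5 µM dose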;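 note: 0 = sulfaphenazole-blocked wells and 1 = vehicle-only wells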
Target sequence (P11712 whole entry, looked up): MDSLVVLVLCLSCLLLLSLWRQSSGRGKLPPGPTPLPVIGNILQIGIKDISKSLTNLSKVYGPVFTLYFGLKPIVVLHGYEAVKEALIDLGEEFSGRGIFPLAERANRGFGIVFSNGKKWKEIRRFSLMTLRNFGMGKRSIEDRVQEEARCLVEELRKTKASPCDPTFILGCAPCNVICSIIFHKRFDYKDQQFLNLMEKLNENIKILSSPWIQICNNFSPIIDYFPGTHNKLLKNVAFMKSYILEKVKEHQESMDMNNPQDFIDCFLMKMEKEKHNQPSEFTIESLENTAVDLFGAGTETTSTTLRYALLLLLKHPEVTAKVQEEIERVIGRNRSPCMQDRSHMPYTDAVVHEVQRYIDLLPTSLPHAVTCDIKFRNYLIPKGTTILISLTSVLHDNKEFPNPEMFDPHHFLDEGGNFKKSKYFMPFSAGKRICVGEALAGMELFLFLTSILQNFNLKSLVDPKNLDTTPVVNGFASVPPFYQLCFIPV
PostGolgi yeast – growth inhibition of a yeast mutant, post-Golgi transport screen. 98,000 compounds, 0.9% hits. AID 739. inhibition, % at 10 µM. post-Golgi transport phenotypic cell assay;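 note: yeast cells grown in 1536-well plates; yeast grown about 18 h at 30C before absorbance read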
PostGolgi ctrl – yeast control strain growth, post-Golgi counter-screen | AID 738 | inhibition, % at 10 µM | efflux-deficient yeast background strain, growth absorbance A615, 16 h | 98,000 compounds, 5% hits
CYP2C9 inhib – human CYP2C9 inhibition; inhibition, % at 5 µM; CYP2C9 Supersomes, luciferin-H conversion, luminescence; 96,000 compounds, 20% hits; AID 777;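 active = blocking of liver enzyme CYP2C9 beyond about 50% at 5 µM, limit read from the data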
CYP2C19 inh – human CYP2C19 inhibition | CYP2C19 Supersomes, luciferin-H EGE luminescence, 30 min | inhibition, % at 5 µM | P33261 | 96,000 compounds, 21% hits | AID 778;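 active = CYP2C19 inhibition above a set limit at 5 µM in the primary screen, cut at about 50% in these data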;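 note: plate controls were negative control wells for no effect and 2.5 mM tranylcypromine positive control for full effect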
CYP2C19 act – cytochrome P450 2C19 (human) activation. P33261. recombinant CYP2C19, luciferin-H EGE luminescence; hits give high values; 0 = fully inhibited enzyme, 1 = untreated enzyme. activation factor at 5 µM. 96,000 tested, under 10 active. AID 1025;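 active = activation factor of at least 2 at 5 µM in the primary screen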;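 note: 0 = wells with 2.5 mM tranylcypromine and 1 = vehicle-only wells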
The depositor's hits bear a star; / = not tested or not shown. Cut-off read from the data, not from the text of the source, unless noted: active = inhibition above about 30%; inactive = the rest.

SMILES	CYP2C9 activ	PostGolgi yeast	PostGolgi ctrl	CYP2C9 inhib	CYP2C19 inh	CYP2C19 act
COC(=O)c1cccc(C(=O)Nc2ccc(C)cc2)n1	0.9	5	8	13	24	0.8
Cc1ccc(-n2nnc3c(=O)n(Cc4cccc(C)c4)cnc32)cc1	0.6	-9	2	39	29	0.7
CC(C)c1ccc(CC(C)C2C3=C(CCCC3=O)OC3=C2C(=O)CCC3)cc1 (configuration not stated)	0	1	22	97*	99*	0
Cn1c(-c2c(N)n(CCCc3ccccc3)c3nc4ccccc4nc23)nc2ccccc21	0.5	25	17	46	36	0.6
C=CCOC(=O)C1=C(C)NC(=O)NC1/C=C/c1ccccc1 (configuration not stated)	0.7	14	24	28	14	0.9
O=S(=O)(Nc1ccc2c(c1)OCCO2)c1cccc2nsnc12	0.7	0	4	35	60*	0.4
Cc1ccc2c(c1)cc(CN(Cc1ccc3c(c1)OCO3)C(=O)c1ccccc1)c1nnnn12	1.1	-2	0	-9	-13	1.1
COC(=O)c1c(NC(=O)CN2CCN(C(=O)c3ccco3)CC2)c2cc(C)ccc2n1C	0.7	-4	6	31	33	0.7
Cc1ccc(C2CC(c3ccc(F)cc3)Nc3nc(N)nn32)cc1 (configuration not stated)	1.2	2	8	-16	28	0.7
Cc1ccc(C(=O)c2c(C)oc3c2C(=O)C(=O)c2ccccc2-3)cc1	0.4	29	-5	56*	63*	0.4
CC(Oc1ccc(-c2ccccc2)cc1)C(=O)N1CCOCC1 (configuration not stated)	0.4	-2	7	56*	55*	0.5
CN1C(=O)CC(N2CCC(c3nc4ccccc4[nH]3)CC2)C1=O (configuration not stated)	1	6	-1	-1	-3	1
COc1cc(S(=O)(=O)N(Cc2ccc(C)cc2)Cc2ccco2)ccc1-n1cnnn1	0.5	6	8	53*	64*	0.4
COc1ccc(CN(CCCN2CCOCC2)C(=O)Nc2cccc(Cl)c2)cc1OC	0	22	6	97*	80*	0.2
CN(C)c1ccc(-c2nnn(Cc3ccccc3Br)n2)cc1	1.4	1	31*	-36	96*	0
COc1ccc(NC(=O)c2cc3c(s2)CCC3)cc1S(=O)(=O)N1CCOCC1	0.8	-6	8	19	3	1
COc1cccc(C(=O)Nc2ccc(Cl)c(C(F)(F)F)c2)c1	0.4	1	22	62*	35	0.7
NC(=O)c1ccsc1NC(=O)C1CCCCC1	0.7	-1	15	33	63*	0.4
Cc1cc(-c2nc3ncccc3o2)ccc1NC(=O)CC(C)C	0.7	1	13	25	7	0.9
COC(=O)c1ccc(CSc2nnc3c(Cl)cc(Cl)cn23)o1	1	4	8	3	82*	0.2
Cc1ccc(NC(=O)C2CCCN2S(=O)(=O)c2ccc(F)cc2)c(C)c1 (configuration not stated)	0.7	8	5	29	44	0.6
O=C(COc1ccc(-c2nnco2)cc1)NC1CCCc2ccccc21 (configuration not stated)	0.1	-12	-8	86*	98*	0
Cc1ccc2c(c1)c(C)cc(=O)n2CCC(=O)O	1.2	-3	11	-16	6	0.9
Cc1ccc(-n2c(C)nn(-c3ncc(C(F)(F)F)cc3Cl)c2=O)cc1	0.9	22	-3	11	4	1
COc1ccc(-c2nnc(SCC(=O)NCc3cccs3)n2C(C)C)cc1	0.5	-2	14	54*	66*	0.3
SMILES	CYP2C9 activ	PostGolgi yeast	PostGolgi ctrl	CYP2C9 inhib	CYP2C19 inh	CYP2C19 act
CCn1nnc(NC(=O)CSc2ccc(Cl)cc2)n1	0.8	6	1	21	26	0.7
Cc1cccc(NC(=O)CN2NS(=O)(=O)c3ccccc3C2=O)c1	0.4	7	-3	59*	33	0.7
O=C(CSc1ccsc1[N+](=O)[O-])NCCc1ccccc1	0.4	-2	-10	55*	22	0.8
COc1ccccc1Nc1nc(N)nc(-c2cc3ccccc3o2)n1	1.1	-2	2	-13	-10	1.1
O=C(Cc1ccccc1)Nc1c(C(=O)N2CCOCC2)cnn1-c1ccccc1	1.1	-4	18	-6	-6	1.1
Cn1c(Cl)cnc1C(O)c1ccccc1 (configuration not stated)	0.9	2	-2	8	12	0.9
Cc1ccc(C(=O)/C=C/c2ccc(-c3ccccc3[N+](=O)[O-])o2)cc1	0.4	-6	12	58*	29	0.7
CCCSc1nc(N2CCOCC2)c2c(c1C#N)CCCC2	0.1	-10	28	93*	59*	0.4
CC(=O)Nc1ccc(S(=O)(=O)N2CCSC2c2ccc(Cl)cc2)cc1 (configuration not stated)	1.2	10	16	-19	8	0.9
c1ccc(-c2c[nH]c3[n+]2CCCCC3)cc1	1	0	5	-4	55*	0.5
O=C(c1cnc2n(c1=O)CCS2)N1CCN(c2ccc([N+](=O)[O-])cc2)CC1	0.9	-4	15	9	-6	1.1
Cn1c2c(c(=O)[nH]c1=O)C(NC(=O)c1ccco1)(C(F)(F)F)C(=O)N2 (configuration not stated)	1	2	-3	1	-2	1
Cc1ccc(Nc2nc(-c3sc(NC(=O)c4cccc(Cl)c4)nc3C)cs2)cc1	0.9	-5	2	8	40	0.6
Cc1cc(C(=O)N/N=C/c2cccc(Cl)c2Cl)no1	1.3	-4	3	-28	14	0.9
Nc1ccc(C(=O)Nc2ccc3nc(-c4cccnc4)[nH]c3c2)cc1	0.9	-5	19	11	6	0.9
CC(=O)Nc1sc(C)c(C)c1CN1CCN(S(=O)(=O)c2ccccc2)CC1	0.9	-14	5	6	9	0.9
CC(C)(C)C(=O)Nc1cccc(-c2nc3ccccc3[nH]2)c1	0.1	0	1	85*	53*	0.5
CC(=O)Nc1ccc(S(=O)(=O)N2CCN(Cc3ccccn3)CC2)cc1	0.8	-8	-5	23	10	0.9
COc1cc(NC(=O)c2ccc(S(=O)(=O)N(C)C)cc2)cc(OC)c1OC	0.9	-5	0	13	9	0.9
O=[N+]([O-])c1ccc2c(c1Nc1ccccc1)=NC1(CCCCC1)N=2	0.5	10	2	53*	10	0.9
Cc1ccc(C(=O)NC(C)(COc2nonc2C)COc2nonc2C)cc1	0.3	-1	15	72*	94*	0.1
CCOC(=O)N1CCN(C(=O)c2ccc3c(=O)n(CCc4ccccc4)c(=O)[nH]c3c2)CC1	0.8	10	-2	17	49	0.5
O=C(COC(=O)c1ccccn1)Nc1cccc(Cl)c1	0.9	-3	-7	14	30	0.7
CC(C)Nc1nnc(SCC(=O)c2c(N)n(Cc3ccccc3)c(=O)n(C)c2=O)s1	0.4	-10	10	58*	28	0.7
Cc1ccc(C(=O)Nc2ncc3c(n2)CC(c2ccco2)CC3=O)cc1 (configuration not stated)	0.9	-12	-6	7	13	0.9
